# Reference: PubChem BioAssay AID897 (National Center for Advancing Translational Sciences (NCATS), 2007)
# This is one part of the list. Where a call stands in place of a potency, no number is given. Inconclusive results are not listed. The source made the active and inactive calls. The call rests on the fitted dose curve; in most records, active means well fitted inhibition curve with a large enough effect in the main read-out, with a control signal flat (not every such curve was filed as active); inconclusive means small, poorly fitted or top-dose-only effect, or a change in a side signal; inactive means no such curve, though single readings can be large or run the other way.
# Molecular target: Caspase-7 (Homo sapiens) (UniProt P55210)
# Sequence (P55210 24-198 limits assumed): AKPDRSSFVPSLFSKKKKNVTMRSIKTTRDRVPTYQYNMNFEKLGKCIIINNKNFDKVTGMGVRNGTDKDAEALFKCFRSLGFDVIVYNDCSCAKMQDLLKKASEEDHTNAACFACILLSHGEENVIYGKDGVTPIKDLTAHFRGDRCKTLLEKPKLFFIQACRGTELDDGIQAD
# Sequence (P55210 207-303 limits assumed): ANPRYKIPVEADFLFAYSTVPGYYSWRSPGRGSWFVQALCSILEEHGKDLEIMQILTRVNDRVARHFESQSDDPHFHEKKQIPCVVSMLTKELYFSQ
# Test: Confirmation Concentration-Response Assay for Allosteric/Competitive Inhibitors of Caspase-7
# Conditions: recombinant caspase-7, fluorogenic substrate cleavage; series mostly up to 57.5 µM
# Description: NIH Molecular Libraries Screening Centers Network [MLSCN]
# NIH Chemical Genomics Center [NCGC]
# PI Name: Dr. James Wells,
# Dr. Enrique Perez-Paya, Dr.Janice Williams, Dr. Dennis Wolan, a person
# The caspases (Cysteine Aspartyl Protease) comprise a related family of 14 dimeric proteases that are critical mediators of apoptosis (programmed cell death) and inflammation. The caspases represent an important class of drug targets for stroke, ischemia, cancer and inflammatory diseases. […] One goal of this project was to identify compounds that act as allosteric inhibitors via stabilizing the procaspase form of the enzyme. Previous work in Well's laboratory has shown that such allosteric inhibitors can be identified and these act by binding at the dimer interface of enzyme (Hardy, Lam et al., 2004).
# The biochemical assay was configured using purified caspase 7 at a high enzyme concentration to promote formation of the homodimers and thus facilitate the identification of allosteric inhibitors. […] After initiation of the assay with substrate the plates were rapidly read using an automated robotic system (Kalypsys, Inc.) to maintain consistent timing. […]
# Caspase 7 was prepared in buffer (50 mM HEPES pH 7.5, 50 mM KCl, 200 mM NaCl, 10 mM DTT, 0.1% CHAPS) at a concentration of 66.6 nM and 3 uL was dispensed to all wells using black solid Kalypsys 1536-well plates. […] The plates were then exposed using 405 nm excitation/520 nm emission filters for 4 sec and read at 20 sec intervals for 3 min. […]
# Concentration-response curves were fitted to the data calculated from slope of the linear regression of fluorescent intensity versus time (the rate). The concentration-effect curves were then classified based on curve quality (r2), response magnitude and degree of measured activity. […] Inconclusive compounds had appreciable concentration-dependent effects on both the measured rate and the interpolated basal fluorescence intensity at the start of the reaction but where the basal fluorescent intensity was marginal (e.g. < 10-fold). […]
row,Compound,Potency
1,CCN1C(=O)/C(=C2/Sc3ccccc3N2CCCS(=O)(=O)O)SC1=S,inactive
2,N#CC1=C(N)Oc2cc(O)ccc2C1C1CCCCC1 (stereo not drawn),25.1 µM (active)
3,Cc1nc2c(C(=O)NCc3ccc4c(c3)OCO4)c[nH]n2c(=O)c1Cc1ccccc1F,inactive
